SMILES strings stand for the structures. Inconclusive results are not listed. Activity calls are given as the source filed them. Calls follow the shape of the dose curve; as a rule, active = well fitted inhibition curve with a large enough effect in the signal ratio in the repeat runs (not every such curve was filed as active); inconclusive = weak or mixed curves, or effect the other way; inactive = flat fitted curve, though single readings scatter; the % refers to the signal ratio.
% is scaled to controls: 0 for no effect and ±100 for the full control effect.

The nature of this assay: cAMP Responsive Elements (CRE) small molecule antagonists, cell-based qHTS assay (AID 1963591). The following applies: CRE-bla HEK293T, beta-lactamase FRET ratio; series mostly up to 92.4 µM; activity change, negative = inhibition: at the top concentration. An excerpt: U.S. Tox21 Program National Center for Advancing Translational Sciences [NCATS] Division of Preclinical Innovation [DPI] U.S. Environmental Protection Agency [EPA] National Institutes of Environmental Health Sciences [NIEHS] National Toxicology Program [NTP] U.S. Food and Drug Administration [FDA] Tox21 Assay Overview: CREB (cyclic-AMP Responsive Element Binding Protein) is a cellular transcription factor. It binds to certain DNA sequences called cAMP Responsive Elements (CRE) and regulates the transcription of the genes. […] This cell line can be used to find agonists/antagonists of the cyclic AMP signaling pathway. The activation of the report gene under culture conditions can be detected by fluorescence intensity. This cell line has been used to screen the Tox21 10K compound library to […].
Tox21 Assay Protocol Summary: CRE-bla Hek 293T cells were suspended in assay medium (DMEM containing 10% dialyzed FBS, 0.1 mM NEAA, 1 mM sodium pyruvate and 25 mM HEPES) and dispensed at 2,000 cells/4 uL /well into 1536-well black wall/clear bottom plates using a Multidrop Combi (ThermoFisher Scientific, Waltham, MA) dispenser. After the assay plates were incubated at 37 C/5% CO2 for 18 hrs, 23 nL of compounds dissolved in DMSO, positive controls or DMSO only was transferred to the assay plate by a pintool workstation (Kalypsys, San Diego, CA), followed by addition of 1 […] uL of 1.25uM NKH477 (0.25 uM as final concentration) in assay medium using a Flying Reagent Dispenser (Aurora Discovery, San Diego, CA). The plates were incubated at 37 C and 5% CO2 for 3 hrs. Then 1 uL of LiveBLAzer B/G FRET substrate (Invitrogen, Carlsbad, CA) was added to each well using Bioraptr Flying Reagent Dispenser (FRD, Aurora Discovery, San Diego, CA). The plates were incubated at room temperature for 2 h.
Background: In qHTS, concentration-response curves come from the screen itself.
Turning to `Cc1cccc(N(C)C(=S)Oc2ccc3c(c2)CCC3)c1`, the “activity change, negative = inhibition” value is 5.04% [at 42.4 µM] (inactive).
`COc1cc(O)cc(O)c1`: the “activity change, negative = inhibition” value was -2.53% [at 42.4 µM] (inactive).
The figure for `CCOC(=O)OCC/C(SC(=O)OCC)=C(\C)N(C=O)Cc1cnc(C)nc1N` is 14.8% [at 42.4 µM] (inactive); for `CC(=O)CCCCn1c(=O)c2c(ncn2C)n(C)c1=O` it is 7.57% [at 42.4 µM] (inactive).
Next, `CO[C@@H]1COCC[C@@H]1N[C@@H]1CC[C@@](C(=O)N2CCc3ncc(C(F)(F)F)cc3C2)(C(C)C)C1`: 8.28% (inactive).
Next, `CC(C)C(=O)OC/C=C/c1ccccc1`: -7.91% (inactive); `CC1(C)C(=O)N(CO)C(=O)N1CO`: -7.19% (inactive).
For the compound `CCCCCCC(CO)CCCC` (stereo not given), the “activity change, negative = inhibition” value was -5.57% (inactive).
The figure for `CC(C)C(=O)Nc1cccc(C(F)(F)F)c1` is 8.08% [at 42.4 µM] (inactive).
With `CCCCCc1ccc(Cl)cc1`, the “activity change, negative = inhibition” value was -17.6% (inactive).
In the case of `CCC(=O)O[C@]1(C(=O)SCF)[C@H](C)C[C@H]2[C@@H]3C[C@H](F)C4=CC(=O)C=C[C@]4(C)[C@@]3(F)[C@@H](O)C[C@@]21C`, the “activity change, negative = inhibition” value was 10.8% [at 42.4 µM] (inactive).
The figure for `O=C1OCCN1/N=C/c1ccc([N+](=O)[O-])o1` is 1.26% [at 42.4 µM] (inactive).
Next, `CC(C)=CCC1C(=O)N(c2ccccc2)N(c2ccccc2)C1=O`: -5.22% [at 42.4 µM] (inactive); `O[C@@H]1CO[C@H]2[C@@H]1OC[C@@H]2O`: -11.5% [at 42.4 µM] (inactive); `CC(NC(CCc1ccccc1)C(=O)O)C(=O)N1C(=O)N(C)CC1C(=O)O` (stereo not given): -7.09% [at 42.4 µM] (inactive).
Next, `CC(C)CCCCCCOC(=O)c1ccc(C(=O)OCCCCCCC(C)C)c(C(=O)OCCCCCCC(C)C)c1`: -10% (inactive).
For the compound `CCc1nccnc1CC`, the activity change, negative = inhibition is -3.19% [at 18.9 µM] (inactive).
As for `O=C(O)CCNC(=O)c1ccc(N=Nc2ccc(O)c(C(=O)O)c2)cc1`, the “activity change, negative = inhibition” value is 0.466% [at 42.4 µM] (inactive).
The figure for `O=C(OCC(COC(=O)c1ccccc1)(COC(=O)c1ccccc1)COC(=O)c1ccccc1)c1ccccc1` is -4.38% (inactive).
Take `Cc1ccc(Cl)c(OCC(O)CNC(C)(C)C)c1` (stereo not given): the “activity change, negative = inhibition” value was -9.02% [at 42.4 µM] (inactive).
The figure for `CCCCCCCC/C=C\CCCCCCCC(=O)OC` is 0.675% (inactive).
The figure for `C/C=C/C(=O)CC` is 1.47% [at 18.9 µM] (inactive).
In the case of `CN1Cc2cc(C(=O)N3CCC(C4CCNCC4)CC3)ccc2N[C@@H](CC(=O)O)C1=O`, the “activity change, negative = inhibition” value was 7.75% [at 42.4 µM] (inactive).
Next, `CN(C)CCN1CCN(c2cccc(Cl)c2)C1=O`: 0.302% [at 42.4 µM] (inactive); `ClC(Cl)(Br)Br`: -8.28% (inactive).
For the compound `CCCCC`, the “activity change, negative = inhibition” value is -0.313% (inactive).
For the compound `Cc1cccc(CN2CCN(C(c3ccccc3)c3ccc(Cl)cc3)CC2)c1` (stereo not given), the “activity change, negative = inhibition” value was 16.8% [at 42.4 µM] (inactive).
In the case of `Cc1ccnc(N)c1`, the “activity change, negative = inhibition” value was 9.01% (inactive).
Next, `CCOC(=O)[C@H](C)O`: -6.45% (inactive).
Regarding `CCCCN(CCCC)CCCOC(=O)c1ccc(N)cc1`, the “activity change, negative = inhibition” value was -3.02% [at 42.4 µM] (inactive).
Next, `O=C(O)/C=C/c1ccc(/C=C/C(=O)O)cc1`: -7.75% [at 42.4 µM] (inactive); `CC(=O)OC1CCC(C(C)(C)C)CC1` (stereo not given): 4.33% (inactive); `CC(N)C(=O)OC(C)(C)Cc1ccc(Cl)cc1` (stereo not given): -4.4% [at 42.4 µM] (inactive).
On to `CCCCC(=O)O[C@]1(C(=O)CO)[C@H](C)C[C@H]2[C@@H]3CCC4=CC(=O)C=C[C@]4(C)[C@@]3(F)[C@@H](O)C[C@@]21C`, for which the “activity change, negative = inhibition” value is 4.33% [at 42.4 µM] (inactive).
The figure for `C=COCC(C)C` is 4.97% (inactive).
`CC(C)Cn1cnc2c(N)nc3ccccc3c21`: the activity change, negative = inhibition was 2.85% [at 18.9 µM] (inactive).
The figure for `Cc1cc(-c2ccccc2)nnc1NCCN1CCOCC1` is 1.24% [at 42.4 µM] (inactive); for `CC(C)CC(=O)C1C(=O)c2ccccc2C1=O` it is -3.42% (inactive).
Next, `C=C1C[C@@]23CC[C@H]4[C@@](C)(CCC[C@@]4(C)C(=O)O[C@@H]4O[C@H](CO)[C@@H](O)[C@H](O)[C@H]4O)[C@@H]2CC[C@]1(O[C@@H]1O[C@H](CO)[C@@H](O)[C@H](O[C@@H]2O[C@H](CO)[C@@H](O)[C@H](O)[C@H]2O)[C@H]1O[C@@H]1O[C@H](CO)[C@@H](O)[C@H](O)[C@H]1O)C3`: 1.85% (inactive).
The figure for `O=C(Nc1cccc(C2=NCCN2)c1)Nc1cccc(C2=NCCN2)c1` is -6.62% [at 18.9 µM] (inactive).
